Laboratory results: PubChem BioAssay (NCATS)
Results filed as inconclusive are left out. Activity calls are given as the source filed them. Unless noted, the call rests on the fitted dose curve; in most records, active means well fitted curve in the direction sought with a large enough effect; inconclusive means small, poorly fitted or top-dose-only effect, or another doubt; inactive means no such curve, though single readings can be large; an effect the other way counts as inactive or inconclusive.

Key:
[1] = molecular target: N-terminal Xaa-Pro-Lys N-methyltransferase 1 (Homo sapiens) (UniProt Q9BV86); test: Confirmatory qHTS for Inhibitors of N-terminal methyltransferase 1 (NTMT1): MTaseGlo Assay (AID 1645874); further: nearly all actives have a fitted effect of over 65% in size; further: potency means the concentration at half of the fitted maximal effect;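 on activity change, negative = inhibition: luminescence from SAH made as NTMT1 methylates SPKRIA peptide using SAM; 0% = DMSO control and -100% = no-enzyme control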
Method in brief: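 Luminescent MTase-Glo read-out of SAH. 125 nM NTMT1, 100 uM SAM, 1 uM SPKRIA substrate, 30 min RT reaction after 15 min compound preincubation. Normalized to no-enzyme and DMSO controls; Hill fit.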

[2] = Primary qHTS for inhibitors of nuclear receptor binding SET domain protein 2 (NSD2) in an isogenic RCH-ACV NSD2 p.E1099K mutant (9B) (AID 1645876); further: nearly all actives have a fitted effect of over 70% in size; further: potency means the concentration at half of the fitted maximal effect
[3] = Primary qHTS for inhibitors of nuclear receptor binding SET domain protein 2 (NSD2) in an RCH-ACV wild type WT cells (2C) (AID 1645877); further: nearly all actives have a fitted effect of over 70% in size; further: potency means the concentration at half of the fitted maximal effect
[4] = NCATS anti-infectives library activity on HEK293 viability as a counter-qHTS vs the C. elegans viability qHTS (AID 1745854);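 further: HEK293 cells exposed to compounds for 24 hr before the viability read; on the % scale 0 is the no-effect control and ±100 the full control effect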
Method in brief: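 Cytotoxicity in human HEK293 cells is measured by ATP-dependent CellTiter-Glo luminescence following a 24 hr incubation with titrated library compounds at 37C. Top final concentration is 41.7 uM.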

[5] = molecular target: Glutathione peroxidase 1 (Homo sapiens) (UniProt P07203); test: Primary qHTS Assay for Inhibitors of Recombinant Selenoprotein Glutathione Peroxidase 1 (GPX1) (AID 1845191); further: nearly all actives have a fitted effect of over 65% in size
Method in brief: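 Recombinant GPX1 (10 nM final) was preincubated with compound for 30 min at room temperature, then reacted with 1 mM GSH, 0.5 mM CHP, 0.5 mM NADPH and 100 nM glutathione reductase; NADPH fluorescence (340/450 nm) was read at 0 and 15 min.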

[6] = molecular target: Phospholipid hydroperoxide glutathione peroxidase GPX4 (Homo sapiens) (UniProt P36969); test: Primary qHTS Assay for Inhibitors of Recombinant Selenoprotein Glutathione Peroxidase 4 (GPX4) (AID 1845192); further: on the % scale 0 is the no-effect control and ±100 the full control effect; nearly all actives have a fitted effect of over 65% in size
Method in brief: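 GR-coupled readout: 100 nM GR, 1 mM GSH, 0.5 mM NADPH; NADPH fluorescence (ex 340/em 450 nm) read at t=0 and after 15 min RT. GPX4 200 nM, preincubated 30 min with compound; substrate 0.5 mM CHP.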

[7] = qHTS drug screen for cell cycle checkpoint inhibitors in PARPi-resistant BRCA-mutant ovarian cancer cell lines. (AID 1963452; calls by dose curve); conditions: PEO1/OlaR viability, CellTiter-Glo luminescence, 96 h, stronger effect = lower value
Method in brief: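 PEO1, PEO4 and PEO1/OlaR ovarian cancer cells, 600 per well, exposed 96 h at 37C to a dilution series. Viability read by CellTiter-Glo luminescence, normalized to DMSO and empty wells; activity summarized as Z-AUC.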

[8] = molecular target: Catechol O-methyltransferase (Homo sapiens) (UniProt P21964); test: Confirmatory Screen for Target Class Profiling of Small Molecule Inhibitors of Methyltransferases (AID 1745852; calls by dose curve; further: potency means the concentration at half of the fitted maximal effect); conditions: MTase-Glo luminescence, SAH detection, recombinant enzyme; measured here: COMT max response; stronger effect = lower value
[9] = molecular target: Guanidinoacetate N-methyltransferase (Homo sapiens) (UniProt Q14353); test: as above; conditions: MTase-Glo luminescence, SAH detection, recombinant enzyme; activity change, negative = inhibition: at 57.3 µM (top of the series) unless noted
[10] = molecular target: Nicotinamide N-methyltransferase (Homo sapiens) (UniProt P40261); test: as above; conditions: MTase-Glo luminescence, SAH detection, recombinant enzyme; measured here: NNMT max response; stronger effect = lower value
[11] = molecular target: Phenylethanolamine N-methyltransferase (Homo sapiens) (UniProt P11086); test: as above; conditions: MTase-Glo luminescence, SAH detection, recombinant enzyme; measured here: PNMT max response; stronger effect = lower value
[12] = molecular target: Tyrosine-protein kinase Yes (Homo sapiens) (UniProt P07947); test: qHTS for small molecule inhibitors of Yes1 kinase: Primary Screen (AID 686947);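 further: plate controls were DMSO with enzyme for no effect and no-enzyme DMSO wells for full effect; nearly all actives have a fitted effect of over 60% in size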
Method in brief: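 ADP-Glo luminescence readout; final 4 nM Yes1, 0.1 mM ATP, 0.3 mg/mL poly(E4Y), Tris pH 7.5, MgCl2, DTT, Brij-35. 20 min compound preincubation, 60 min reaction at RT. Normalized to DMSO wells with and without enzyme.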

[13] = qHTS for small molecule inhibitors of Yes1 kinase: Counter Assay (AID 686950);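 further: no kinase present so only ADP-Glo detection of a fixed ADP amount is tested; luminescence from ADP-Glo reporting ADP in a fixed ATP and ADP mixture; 0% = DMSO wells with ATP plus ADP and -100% = ATP-only wells without ADP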
Method in brief: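 Enzyme-free ADP-Glo interference check: compounds were preincubated 20 min in buffer, then an ATP/ADP mix (0.08 mM ATP, 0.02 mM ADP final) was added for 60 min at room temperature before two-step ADP-Glo luminescence detection.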

[14] = measured here: PEO1 parental Z-AUC

Sequence of Phospholipid hydroperoxide glutathione peroxidase GPX4 (Homo sapiens) (P36969 whole entry, looked up): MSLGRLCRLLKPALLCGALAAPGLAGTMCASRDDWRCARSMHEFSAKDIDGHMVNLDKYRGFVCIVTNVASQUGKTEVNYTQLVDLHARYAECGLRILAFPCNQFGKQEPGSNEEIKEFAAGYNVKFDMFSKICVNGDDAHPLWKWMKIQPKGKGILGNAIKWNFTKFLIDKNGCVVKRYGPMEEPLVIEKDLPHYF
Sequence of Glutathione peroxidase 1 (Homo sapiens) (P07203 whole entry, looked up): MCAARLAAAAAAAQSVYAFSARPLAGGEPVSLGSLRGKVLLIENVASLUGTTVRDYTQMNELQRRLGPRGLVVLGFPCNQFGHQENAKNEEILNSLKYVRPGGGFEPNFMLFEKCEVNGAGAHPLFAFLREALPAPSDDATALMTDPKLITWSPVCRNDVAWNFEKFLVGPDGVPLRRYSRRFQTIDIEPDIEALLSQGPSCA
Sequence of N-terminal Xaa-Pro-Lys N-methyltransferase 1 (Homo sapiens) (Q9BV86 whole entry, looked up): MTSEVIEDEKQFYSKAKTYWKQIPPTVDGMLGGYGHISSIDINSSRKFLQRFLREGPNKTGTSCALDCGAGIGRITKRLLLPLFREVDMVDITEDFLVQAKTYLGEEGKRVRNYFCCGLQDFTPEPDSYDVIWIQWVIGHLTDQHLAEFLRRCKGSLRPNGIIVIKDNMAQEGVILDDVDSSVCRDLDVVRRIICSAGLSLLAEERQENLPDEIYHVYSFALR
Sequence of Nicotinamide N-methyltransferase (Homo sapiens) (P40261 whole entry, looked up): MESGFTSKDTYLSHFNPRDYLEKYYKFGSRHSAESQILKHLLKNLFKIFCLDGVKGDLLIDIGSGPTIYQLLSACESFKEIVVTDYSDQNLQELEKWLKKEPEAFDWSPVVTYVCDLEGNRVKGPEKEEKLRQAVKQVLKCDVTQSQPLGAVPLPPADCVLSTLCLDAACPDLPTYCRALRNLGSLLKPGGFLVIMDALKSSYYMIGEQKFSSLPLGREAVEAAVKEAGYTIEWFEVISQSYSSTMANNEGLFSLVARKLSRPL
Sequence of Catechol O-methyltransferase (Homo sapiens) (P21964 whole entry, looked up): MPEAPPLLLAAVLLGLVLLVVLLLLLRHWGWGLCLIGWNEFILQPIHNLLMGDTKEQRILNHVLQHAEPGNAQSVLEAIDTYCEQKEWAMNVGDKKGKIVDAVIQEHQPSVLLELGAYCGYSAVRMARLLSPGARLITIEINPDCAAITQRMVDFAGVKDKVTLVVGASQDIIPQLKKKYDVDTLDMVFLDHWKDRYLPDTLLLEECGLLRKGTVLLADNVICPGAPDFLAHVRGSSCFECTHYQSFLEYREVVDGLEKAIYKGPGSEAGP
Sequence of Phenylethanolamine N-methyltransferase (Homo sapiens) (P11086 whole entry, looked up): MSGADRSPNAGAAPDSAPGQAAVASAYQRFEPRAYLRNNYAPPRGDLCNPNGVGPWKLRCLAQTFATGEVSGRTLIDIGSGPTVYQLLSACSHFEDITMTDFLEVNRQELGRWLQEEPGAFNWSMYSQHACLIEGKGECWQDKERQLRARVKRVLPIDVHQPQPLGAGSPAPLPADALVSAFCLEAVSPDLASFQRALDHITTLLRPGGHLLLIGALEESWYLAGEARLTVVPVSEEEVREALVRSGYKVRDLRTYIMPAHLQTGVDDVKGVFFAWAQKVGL
Sequence of Tyrosine-protein kinase Yes (Homo sapiens) (P07947 whole entry, looked up): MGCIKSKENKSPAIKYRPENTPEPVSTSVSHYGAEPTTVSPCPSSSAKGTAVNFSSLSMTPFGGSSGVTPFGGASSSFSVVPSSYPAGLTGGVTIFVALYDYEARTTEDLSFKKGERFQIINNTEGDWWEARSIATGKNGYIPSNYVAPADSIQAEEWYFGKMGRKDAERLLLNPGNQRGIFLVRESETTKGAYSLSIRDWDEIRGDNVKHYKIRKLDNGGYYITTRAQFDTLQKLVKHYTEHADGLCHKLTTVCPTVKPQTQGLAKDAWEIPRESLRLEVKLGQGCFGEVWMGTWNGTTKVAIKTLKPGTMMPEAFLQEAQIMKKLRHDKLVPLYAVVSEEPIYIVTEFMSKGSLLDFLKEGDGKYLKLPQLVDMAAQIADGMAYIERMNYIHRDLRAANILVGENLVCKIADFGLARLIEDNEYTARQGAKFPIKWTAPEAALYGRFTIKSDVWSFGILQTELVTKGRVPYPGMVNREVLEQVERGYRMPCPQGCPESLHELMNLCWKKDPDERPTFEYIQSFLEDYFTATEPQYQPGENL

## Cc1ccc(C)n1-c1cccc(C(=O)O)c1
[1]
  Potency: 6.02 µM (active)

## COc1cc2c(NC3CCN(C(C)C)CC3)nc(N3CCCCCC3)nc2cc1OCCCN1CCCC1
[1]
  Potency: 30.8 µM (active)

## Cc1c(Cl)ccc2sc(N3CCN(C(=O)C4CC4)CC3)nc12
[1]
  Potency: inactive

## O=C1NC(=O)/C(=C\c2ccc(-c3ccc(F)cc3O)o2)S1
[2]
  Potency: 13 µM (active)
[3]
  Potency: 11.6 µM (active)

## COCCCNC(=O)CSc1c2c(nc3ccc(Cl)cc13)CCCC2
[1]
  Potency: inactive

## O=C(CCCCCCNC(=O)c1cnc(N(c2ccccc2)c2ccccc2Cl)nc1)NO
[2]
  Potency: 2.63 µM (active)
[3]
  Potency: 2.09 µM (active)
[4]
  outcome: inactive
[5]
  Potency: inactive
[6]
  Potency: inactive
[7]
  Z-AUC: 0.102 (inactive)
[7]; [14]
  Z-AUC: -0.152
[7]; measured here: PEO4 Z-AUC
  Z-AUC: -0.286

## COc1cc2c(NC3CCN(C(C)C)CC3)nc(N3CCCN(C4CCCCC4)CC3)nc2cc1OCCCN1CCCCC1
[1]
  Potency: 34.5 µM (active)

## [N-]=[N+]=N[C@]1(CO)O[C@@H](n2ccc(N)nc2=O)[C@@H](O)[C@@H]1O
[2]
  Potency: 5.17 µM (active)
[3]
  Potency: 3.66 µM (active)
[4]
  outcome: inactive

## O=C1NC(=O)/C(=C/c2ccc(-c3ccc(F)cc3)o2)S1
[2]
  Potency: inactive

## Cc1cn(C2C[C@H](O)[C@@H](CO)O2)c(=O)[nH]c1=O (stereo partly specified)
[2]
  Potency: inactive
[3]
  Potency: inactive

## O=c1c2cc3c(cc2nc2sc(Nc4ccccc4)nn12)OCO3
[1]
  Potency: inactive

## O=c1c(-c2ccc(O)cc2)coc2cc(O[C@@H]3O[C@H](CO)[C@@H](O)[C@H](O)[C@H]3O)ccc12
[2]
  Potency: 16.6 µM (active)
[3]
  Potency: 16.6 µM (active)
[4]
  outcome: inactive
[5]
  Potency: inactive
[6]
  Potency: inactive
[7]
  Z-AUC: 1.43 (inactive)
[7]; [14]
  Z-AUC: 1.29
[7]; measured here: PEO4 Z-AUC
  Z-AUC: 1.57

## COc1cc2c(NC3CCN(CC4CCCCC4)CC3)nc(N3CCCN(C)CC3)nc2cc1OCCCN1CCCCC1
[1]
  Potency: 34.5 µM (active)

## c1csc(-c2nc3ccccn3c2Nc2ccc3c(c2)OCCO3)c1
[1]
  Potency: 6.49 µM (active)

## CC[C@]12C=CCN3CC[C@@]4(c5cc([C@@]6(C(=O)OC)CC7C[C@@H](C(C)(F)F)CN(Cc8c6[nH]c6ccccc86)C7)c(OC)cc5N(C)[C@H]4[C@@](O)(C(=O)OC)[C@@H]1OC(C)=O)[C@@H]32 (stereo partly specified)
[2]
  Potency: 0.263 µM (active)
[3]
  Potency: 0.186 µM (active)

## CCCCOc1ccc(CC/C=C2\SC(=O)N(CCN)C2=O)cc1
[2]
  Potency: 9.2 µM (active)
[3]
  Potency: 8.2 µM (active)

## Nc1nc(Nc2ccc3c(c2)CC[C@@H](N2CCCC2)CC3)nn1-c1cc2c(nn1)-c1ccccc1CCC2
[2]
  Potency: 2.63 µM (active)
[3]
  Potency: 3.32 µM (active)
[8]
  activity: -19.2%
[9]
  Potency: 24.1 µM (active)
[10]
  activity: -19.6%
[11]
  activity: -24%
[5]
  Potency: inactive
[6]
  Potency: inactive
[7]
  Z-AUC: 0.211 (inactive)
[7]; [14]
  Z-AUC: -0.494
[7]; measured here: PEO4 Z-AUC
  Z-AUC: -0.517

## Nc1nonc1-c1nc2cnccc2n1C1CCCCC1
[12]
  outcome: inactive
[13]
  outcome: inactive
[2]
  Potency: 5.17 µM (active)
[3]
  Potency: 2.91 µM (active)
[8]
  activity: -23.3%
[9]
  Potency: 27.1 µM (active)
[10]
  activity: -44.1%
[11]
  activity: -20.9%
[5]
  Potency: inactive
